Here are results for eight compounds from PubChem BioAssay AID1345085 (National Center for Advancing Translational Sciences (NCATS), 2018).

Results filed as inconclusive are left out. A number with no mark means an inactive call. Active and inactive are the calls of the source. Calls follow the shape of the dose curve; as a rule, active = well fitted cell-killing curve with a large enough effect; inconclusive = small, poorly fitted or top-dose-only effect, or effect the other way; inactive = no such curve, though single readings can be large or run the other way.
% is scaled to controls: 0 for no effect and ±100 for the full control effect; potency is read from the fitted curve at half-maximal effect.

This experiment concerns HeLa. As to the kind of experiment: Confirmatory qHTS for gynecologic anti-cancer compounds from libraries of approved drugs and bioactive compounds. Also: nearly all actives have a fitted effect of over 55% in size. The settings on record: gynecologic cancer cell panel viability, ATPlite luminescence, 48 h; series mostly up to 57.6 µM; activity change, negative = viability loss: at the top concentration. Summed up:
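1,000 cells/well; 16 h pre-incubation 37 C, 5% CO2; pin-transferred cpd in DMSO, 11 conc (1:3), 57.5 uM–0.977 nM; 48 h; ATPlite, 15 min RT; luminescence → IC50.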
In general terms: Quantitative high-throughput screening tests each substance at several concentrations.
Regarding `C[C@]12CC[C@H]3[C@@H](CCC4=CC(=O)CC[C@@H]43)[C@@H]1CC[C@@H]2OC(=O)CCc1ccccc1`, the Potency was 2730 nM (active). Same read-out and setting: with `CCC(=O)O[C@H]1CC[C@H]2[C@@H]3CCC4=CC(=O)CC[C@]4(C)[C@H]3CC[C@]12C` the figure was 4320 nM (active); with `C/C=C(/C)C(=O)O[C@H]1C(C)=C2[C@H]([C@@H]1OC(=O)CCCCCCC)[C@@](C)(OC(C)=O)C[C@H](OC(=O)CCC)[C@@]1(O)[C@H]2OC(=O)[C@@]1(C)O`, 61.1 nM (active). Still for that read-out and setting: as for `C[C@H]1CCC/C=C/C2C[C@H](O)C[C@H]2[C@H](O)/C=C/C(=O)O1` (stereo partly drawn), the figure is 172 nM (active); as for `Cc1sc2c(c1C)C(c1ccc(Cl)cc1)=NC(CC(=O)OC(C)(C)C)c1nnc(C)n1-2` (stereo not drawn), 769 nM (active). Consider `O=C(O)Cc1ccccc1`, for which the “activity change, negative = viability loss” value is 19.4%. As for `CCNC(=O)C[C@@H]1N=C(c2ccc(Cl)cc2)c2cc(OC)ccc2-n2c(C)nnc21`, the Potency was 1530 nM (active).

`C=C(C)[C@H]1Cc2c(ccc3c2O[C@@H]2COc4cc(OC)c(OC)cc4[C@@H]2C3=O)O1`: the Potency is 243 nM (active).
